Screens (PubChem BioAssay)
Sampled rows, rich in hits. Any-hit rate of the full collection: about 18%.
HepG2 tox: kills HepG2 cells in TGF-b inhibitor counter-screen | HepG2 CAGA-GFP viability, ATP luminescence, 18 h | Potency, µM (series often up to 46.1 µM), actives largely listed as cytotoxic | 0.76% of 410,000 active | AID 588856
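CellTiter-Glo luminescence gave cytotoxicity after 18 hours at 37 degrees C. The cells were HepG2 CAGA-GFP in 1% FBS DMEM, stimulated with 500 pg/mL TGF-beta after compound addition. %Activity was normalised to no-cell wells (complete cell-killing) and DMSO (no toxicity), and curves were fitted and classified.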
TDP1 cell noCPT: qHTS for Inhibitors of human tyrosyl-DNA phosphodiesterase 1 (TDP1): qHTS in cells in absence of CPT; AID 686978, 2013; DT40 Tdp1-/- hTDP1 cells, no CPT, ATP luminescence, 48 h; 15% of 420,000 active; Potency, µM (top dose mostly 46.2 µM), actives largely listed as inhibitors; also: nearly all actives have a fitted effect of over 55% in size
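Compound effects on proliferation are scored in DT40 Tdp1-/-;hTDP1 cells in the absence of CPT. ATP levels (CellTiter-Glo luminescence) are recorded after a ≥48 hr, 37 °C incubation.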
TDP1 block: blocks human tyrosyl-DNA phosphodiesterase 1; Q9NUW8; Potency, µM (titrated, usually from 130 µM), usual class: inhibitors; recombinant TDP1, AlphaScreen DNA substrate cleavage; 0.28% of 350,000 active; also: nearly all actives have a fitted effect of over 40% in size
Target sequence (Q9NUW8 whole entry, looked up): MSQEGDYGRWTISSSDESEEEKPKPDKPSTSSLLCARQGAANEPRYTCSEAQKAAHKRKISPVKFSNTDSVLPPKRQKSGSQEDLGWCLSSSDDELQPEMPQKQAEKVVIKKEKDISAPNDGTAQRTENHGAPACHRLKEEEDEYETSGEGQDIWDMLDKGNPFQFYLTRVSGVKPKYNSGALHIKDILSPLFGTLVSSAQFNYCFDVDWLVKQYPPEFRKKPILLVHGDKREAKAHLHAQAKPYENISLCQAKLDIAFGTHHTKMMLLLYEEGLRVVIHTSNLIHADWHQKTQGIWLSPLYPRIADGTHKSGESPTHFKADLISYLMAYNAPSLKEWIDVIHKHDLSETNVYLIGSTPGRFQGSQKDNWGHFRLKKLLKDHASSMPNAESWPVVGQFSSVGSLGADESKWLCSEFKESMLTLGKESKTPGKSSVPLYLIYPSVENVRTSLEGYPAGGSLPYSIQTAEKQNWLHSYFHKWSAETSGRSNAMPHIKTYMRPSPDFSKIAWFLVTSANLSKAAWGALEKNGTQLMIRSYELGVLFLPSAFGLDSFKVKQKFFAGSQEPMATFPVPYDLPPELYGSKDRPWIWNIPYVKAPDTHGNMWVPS
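Signal: AlphaScreen proximity between streptavidin donor and anti-FITC acceptor beads on intact substrate. Reaction: Tdp1 1 nM, substrate 15 nM final, 5 min RT after 15 min compound preincubation.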
IL-1B inflam inh: blocks inflammasome-driven IL-1 beta release; 4.7% of 360,000 active; THP-1 LPS/ATP IL-1B secretion, AlphaLISA, 16 h; active compounds read low; activity change, % at 57.5 µM; AID 743279; in the data active = activity change below about -50%; inconclusive = mostly about -30% to -49%
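Secreted IL-1B measured by AlphaLISA bead assay after 16 h compound exposure of THP-1 cells; compounds (final up to 57.5 uM) added 1 h before LPS (250 ng/mL) and ATP (1.25 mM) stimulation; lower signal means less secretion.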
TGFb SMAD3 inh: blocks TGF-b signaling; HepG2 CAGA-GFP TGF-b/SMAD3 reporter, GFP fluorescence, 18 h; TGF-beta stimulated, 500 pg/mL final; Potency, µM (highest dose often 46.1 µM), most hits filed as inhibitors; 1.2% of 410,000 active; also: nearly all actives have a fitted effect of over 65% in size
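Inhibition was scored as loss of TGF-beta-induced (500 pg/mL final, 18 hours, 37 degrees C) GFP in HEPG2 cells carrying a CAGA-GFP reporter, in DMEM with 1% FBS. Well GFP was summed per cell; Activity was normalised to unstimulated and stimulated DMSO wells, then concentration-response fitting.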
TDP1 cell CPT: DT40-hTDP1 cell growth loss with CPT; 12% of 420,000 active; Potency, µM (top dose mostly 46.2 µM), usual class: inhibitors; chicken DT40 Tdp1-/-;hTDP1 cells + 20 nM CPT, ATP luminescence, 48 h; also: nearly all actives have a fitted effect of over 55% in size
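Cell growth measured by CellTiter-Glo luminescence after a minimum 48 h, 37 C compound exposure with 20 nM CPT in Tdp1-knockout DT40 cells stably expressing hTDP1, seeded 400/well; qHTS titration format.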
Numbers stand for hits; . = inactive; ? = inconclusive; / = no result given. Unless noted, calls follow the shape of the dose curve; as a rule, active = well fitted curve in the direction sought with a large enough effect; inconclusive = small, poorly fitted or top-dose-only effect, or another doubt; inactive = no such curve, though single readings can be large; an effect the other way counts as inactive or inconclusive.

SMILES	HepG2 tox	TDP1 cell noCPT	TDP1 block	IL-1B inflam inh	TGFb SMAD3 inh	TDP1 cell CPT
CCOCCn1ccc2c(OCC(=O)Nc3cc(OC)ccc3OC)cccc2c1=O	.	9.2µM	.	.	.	?
COc1cccc(C(O)c2nc(-c3cc4ccccc4o3)cs2)c1 (stereo unspecified)	.	?	/	.	.	?
CC(=O)NC(=S)Nc1ccc(-c2nc3ccc(C)cc3s2)cc1	.	?	.	.	.	?
CSc1ccc(Cn2c(C)c(C(=O)NCc3cccc(Cl)c3)sc2=O)cc1	.	?	/	?	.	?
COc1cc(NC(=O)COC(=O)CCCC2=NS(=O)(=O)c3ccccc3N2)cc(OC)c1	.	.	.	.	.	.
Nc1nc(-c2ccccc2)c(N=Nc2cccc3ccccc23)s1	.	16µM	.	.	11µM	23µM
O=S(=O)(c1ccc(N=C2NN=C(c3cc(F)ccc3F)CS2)cc1)N1CCOCC1	.	6.5µM	.	-76	.	8.2µM
NC(=O)Nc1ccc(/C=C2\C=Cc3ccccc32)cc1	.	?	/	/	?	?
CN1CCC2(CC1)Nc1nc(SCc3ccc(Cl)cc3)nn1C1=C2CN(C)CC1	.	23µM	.	-62	?	?
CCCCCCn1c2c(c(=N)c3c1CCC3)CCC2	.	0.26µM	.	?	?	0.41µM
CCc1ccccc1S(=O)(=O)Cc1ccc(C(=O)N2CCN(c3ccccn3)CC2)o1	.	?	.	.	.	?
COc1ccc(C2(C)NC(=O)N(CC(=O)Nc3ccc4c(c3)CCC4)C2=O)cc1OC (stereo unspecified)	.	.	.	.	.	.
Cc1ccc(-n2c(C)nc3c(cnn3-c3ccccc3Cl)c2=O)cc1C	.	.	.	.	.	.
CN(C)c1ccc(/C=C/c2ccnc3ccc(I)cc23)cc1	.	4µM	/	/	.	3.2µM
O=C(COc1ccc(Br)cc1CO)Nc1ccc(S(=O)(=O)N2CCCC2)cc1	.	?	.	-57	?	?
O=C(N/C=N/OCc1ccc(Cl)cc1Cl)NOCc1ncc(C(F)(F)F)cc1Cl	.	14.6µM	.	.	?	?
Cc1nc(N)sc1-c1csc(Nc2ncccn2)n1	.	18µM	89µM	-81	.	16µM
COc1ccc(OC)c(NCc2cccn2-c2nnc(N3CCC(C)CC3)s2)c1	.	2.59µM	.	/	.	2.91µM
COCCCNC(=O)c1ccc(NC(=O)N2CCCCc3ccccc32)cc1	.	.	.	/	.	.
Cn1cc(S(=O)(=O)N2CCc3ccccc32)cc1C(=O)NC(C)(C)C	.	2.59µM	/	.	?	3.26µM
Cc1ccc(-c2nnn(CC(=O)N(CC(=O)NC3CCCCC3)c3ccc(F)c(Cl)c3)n2)o1	.	21µM	.	.	.	13µM
C[C@@H](NC(=O)Cn1ccc(N)nc1=O)c1cccc2ccccc12	.	.	.	.	.	?
CCc1cccc(C)c1Nc1c(-c2ccc(N3CCOCC3)cc2)nc2ncccn12	.	23.1µM	.	/	.	23.1µM
CC(=O)Nc1ccn(C2COC(COC(=O)c3ccccc3)O2)c(=O)n1 (stereo unspecified)	/	1.5µM	/	/	/	0.841µM
CC1(C)CC(=O)C2=C(C1)N1C(=C(C#N)C2c2ccc(Cl)cc2)N=C(N)c2ccccc21 (stereo unspecified)	.	21µM	.	?	?	?
CCOC(=O)/C=C1\CN(Cc2cc(OC)c(OC)c(OC)c2)S(=O)(=O)c2ccc(C(F)(F)F)cc21	.	12µM	/	.	8.9µM	23µM
